gsp agonist: qHTS for Agonist of gsp, the Etiologic Mutation Responsible for Fibrous Dysplasia/McCune-Albright Syndrome: qHTS. gsp mutant cells, cAMP HTRF, 30 min. Potency, µM (doses to about 76.9 µM), most hits filed as activators. 340,000 compounds, 0.13% hits; active means well fitted activation curve with a large enough effect; inconclusive means small, poorly fitted or top-dose-only effect, or another doubt; inactive means no such curve, though single readings can be large or run the other way; cell line not stated here;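 further: phosphodiesterase inhibitor Ro 20-1724 added with compounds to block cAMP breakdown; nearly all actives have a fitted effect of over 60% in size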
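Cells stably selected in G418 were plated at 2000/well, grown 16-24 hr, then given compounds in DMSO with the PDE inhibitor […] (300 uM solution added) for 30 min at 37C; cAMP was read by HTRF.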
RXFP1 antag: qHTS Assay for Antagonists of the Relaxin Receptor RXFP1 | AID 1259400, 2018 | activity change, negative = inhibition, % at 57.5 µM | Relaxin receptor 1 (Homo sapiens), Q9HBX9 | HEK293-RXFP1, relaxin-stimulated cAMP HTRF, 30 min; active compounds read low | 350,000 compounds, 0.59% hits;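 active means activity change of -60% or lower, but not beyond a set lower limit; inconclusive means change between -60% and -40%, or beyond the set limit; inactive means change above -40%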
Target sequence (Q9HBX9 whole entry, looked up): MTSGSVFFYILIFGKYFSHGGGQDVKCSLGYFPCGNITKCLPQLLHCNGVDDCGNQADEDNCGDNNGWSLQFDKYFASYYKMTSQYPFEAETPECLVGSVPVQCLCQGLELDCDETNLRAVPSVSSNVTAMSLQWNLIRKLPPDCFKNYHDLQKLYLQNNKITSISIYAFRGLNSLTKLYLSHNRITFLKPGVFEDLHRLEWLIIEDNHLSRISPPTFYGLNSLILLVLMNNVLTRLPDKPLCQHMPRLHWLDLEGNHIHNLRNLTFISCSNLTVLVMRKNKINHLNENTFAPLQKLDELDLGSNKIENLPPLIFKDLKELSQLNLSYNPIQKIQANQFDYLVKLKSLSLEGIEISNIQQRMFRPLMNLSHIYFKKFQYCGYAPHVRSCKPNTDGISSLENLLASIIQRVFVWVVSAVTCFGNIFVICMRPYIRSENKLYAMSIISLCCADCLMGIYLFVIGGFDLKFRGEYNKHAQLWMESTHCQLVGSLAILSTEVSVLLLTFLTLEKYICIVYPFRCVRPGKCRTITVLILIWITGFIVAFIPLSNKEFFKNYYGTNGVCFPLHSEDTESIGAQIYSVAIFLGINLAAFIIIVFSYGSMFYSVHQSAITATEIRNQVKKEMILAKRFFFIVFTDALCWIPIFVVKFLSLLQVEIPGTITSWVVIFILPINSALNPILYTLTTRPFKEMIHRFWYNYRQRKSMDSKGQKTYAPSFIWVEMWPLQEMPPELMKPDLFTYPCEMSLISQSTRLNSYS
gsp antagonist: qHTS for Antagonists of gsp, the Etiologic Mutation Responsible for Fibrous Dysplasia/McCune-Albright Syndrome: qHTS; gsp-mutant cells, cAMP HTRF, 30 min; Potency, µM (highest dose often 76.9 µM), usual class: inhibitors; 340,000 compounds, 0.4% hits; calls by dose curve; cell line not stated here;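 further: intracellular cAMP measured with PDE inhibitor Ro 20-1724 present during compound exposure; nearly all actives have a fitted effect of over 65% in size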
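HTRF cAMP read-out (cAMP-d2 plus anti-cAMP antibody-K in lysis buffer, 30 min RT). Before lysis, cells are exposed to compounds with […] for 30 min at 37C in DPBS containing Ca/Mg, BSA and Tween 20.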
RXFP1 ag: qHTS Assay for Agonists of the Relaxin Receptor RXFP1; 370,000 compounds, 0.3% hits; HEK293T-RXFP1 cAMP TR-FRET, 30 min; response scale: percent of porcine relaxin response, buffer zero; Relaxin receptor 1 (Homo sapiens), Q9HBX9; Potency, µM (highest dose often 57.5 µM), hits mostly activators; active means well fitted activation curve with a large enough effect; inconclusive means small, poorly fitted or top-dose-only effect; further: nearly all actives have a fitted effect of over 60% in size
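cAMP rise read by TR-FRET after 30 min, 37C compound exposure (up to 58 uM) in RXFP1-transfected HEK293 cells with Ro 20174 present. EC50 from Hill-equation fits, with 29 nM porcine relaxin as 100% and buffer as basal.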
Each line names hits and unclear results; the compound was inactive in the other large screens; ! = a repeat was not active. The list is not random: actives were taken first. Their share in the collection is about 0.9%.

CCN(CC)CC(=O)Oc1ccc(NC(C)=O)cc1	none (no result: gsp agonist, gsp antagonist, RXFP1 ag)
O=C(NCc1ccccc1)c1ccc2c(=O)n(CCCN3CCCC3=O)c(=S)[nH]c2c1	RXFP1 antag -74
O=C(Nc1ccc(Br)cc1F)c1ccc2c(c1)N(Cc1ccccc1)C(=O)CS2=O (stereo unspecified)	RXFP1 antag -72, gsp antagonist inconclusive
C#CCn1c(C2CC(=O)N(c3ccc(OCC)cc3)C2)nc2ccccc21 (stereo unspecified)	none (no result: gsp agonist, gsp antagonist)
CCOC(=O)c1c(NC(=O)CSc2nc3ccc(OC)cc3[nH]2)sc2c1CC(C)(C)NC2(C)C	RXFP1 antag -62
CC1CCCN(S(=O)(=O)c2ccc3c(c2)c(=O)nc2ccc(Cl)cn23)C1 (stereo unspecified)	gsp agonist inconclusive, gsp antagonist 39.8µM
Cc1cc(C)nc(NS(=O)(=O)c2ccc(NC(=O)COc3ccc(C(C)(C)C)cc3)cc2)n1	RXFP1 antag -85.6 (no result: gsp agonist, gsp antagonist)
CCN(C(=O)Cn1ncc2c1-c1cc(C)ccc1OC2)c1cc(Cl)ccc1OC	none (no result: gsp agonist, RXFP1 antag, gsp antagonist)
Cc1cccc(-n2nnc(-c3nc(-c4cccs4)no3)c2N)c1C	none (no result: gsp agonist, gsp antagonist)
Cc1ccc(CS(=O)(=O)c2ncc(Cl)c(C(=O)Nc3ccc(OC(F)F)cc3)n2)cc1	RXFP1 antag -66, gsp antagonist inconclusive
COC(=O)CCCCC(CCSS/C(CCO)=C(\C)N(C=O)Cc1cnc(C)nc1N)SC(C)=O (stereo unspecified)	none (no result: gsp agonist, gsp antagonist, RXFP1 ag)
C[C@@]12CCC[C@H]1[C@@H]1CC[C@H]3C[C@@H](O)CC[C@]3(C)[C@H]1CC2	none (no result: gsp agonist, gsp antagonist, RXFP1 ag)
CC(C)c1nnc(NC(=O)c2nc(S(=O)(=O)Cc3ccc(F)cc3)ncc2Cl)s1	RXFP1 antag inconclusive, gsp antagonist 28µM
Cc1ccc(/C=N/NC(=O)C(C)Oc2ccccc2[N+](=O)[O-])s1 (stereo unspecified)	gsp antagonist 11µM (no result: RXFP1 antag)
Cc1ccc2nc(SCC(=O)Nc3ccc(F)cc3)nc(=O)n2c1	gsp agonist 14µM
O=C(NNc1nc(=O)c2cccnc2s1)c1ccccc1O	RXFP1 ag 16µM
O=C1c2cccc(NCCCNCCO)c2C(=O)c2cccc(NCCCNCCO)c21	RXFP1 antag inconclusive, gsp antagonist 39.8µM (no result: RXFP1 ag)
COc1ccc(OC)c(/C=C2\SC(=S)N(NS(=O)(=O)c3ccc(C)cc3)C2=O)c1	RXFP1 antag inconclusive, gsp antagonist inconclusive
CCCCN(C)S(=O)(=O)c1ccc(C(=O)Nc2ccc(-c3nc4ccc(C)cc4s3)cc2)cc1	none (no result: gsp agonist, gsp antagonist)
CCOCCCn1c(=S)[nH]c2cc(C(=O)NCC(OC)OC)ccc2c1=O	RXFP1 antag -66
COc1ccc(CCNC(=O)CCCn2c(=O)c3cccn3c3cccnc32)cc1OC	none (no result: gsp agonist, gsp antagonist)
Cc1ccc(OCc2nnc(NC(=O)c3cccnc3)s2)cc1	gsp antagonist 7.94µM
O=C1OC(/C(=C\Nc2cc(Cl)ccc2O)[N+](=O)[O-])c2ccccc21 (stereo unspecified)	RXFP1 antag -82.1
Cc1nc2n(c(=O)c1CCN1CCC(C(=O)c3ccc(F)cc3)CC1)CCS2	none (no result: gsp agonist, gsp antagonist, RXFP1 ag)
COc1ccc(NC(=O)c2nc(S(=O)(=O)Cc3ccc(C)cc3)ncc2Cl)cc1	RXFP1 antag -118 (no result: gsp agonist, gsp antagonist)
CC(=O)c1cc2ccccc2s1	none (no result: gsp agonist, gsp antagonist, RXFP1 ag)
Cc1ccc(C)c(NC(=O)Cn2c(=O)n(Cc3ccc4c(c3)OCO4)c(=O)c3oc4ccccc4c32)c1	none (no result: gsp agonist, gsp antagonist)
O=C(NCCc1csc(-c2cccc(F)c2)n1)c1ccc(Br)o1	RXFP1 antag -78 (no result: gsp agonist, gsp antagonist)
Cc1ccc2c(c1)-c1cc(C)nn1C(c1cc(Br)ccc1O)N2 (stereo unspecified)	RXFP1 antag -114.0 (no result: gsp agonist, gsp antagonist)
O=S(=O)(c1cccc(COc2ccc(Cl)cc2Cl)c1)N1CCOCC1	none
CS(=O)(=O)c1ncc(Cl)c(C(=O)Nc2ccc3ccccc3c2)n1	RXFP1 antag -93
O=C(Nc1ccsc1C(=O)O)c1cccc(Oc2ccccc2)c1	RXFP1 antag -80.3, gsp antagonist inconclusive
Cc1ccc2nc(SCC(=O)Nc3ccc(Cl)cc3)nc(=O)n2c1	none
COC(=O)c1ccccc1N=Nc1c(N)[nH][nH]c1=O	RXFP1 antag inconclusive, gsp antagonist 39.8µM
O=C(Nc1nc2cc3c(cc2s1)OCCO3)C1CCCCC1	gsp agonist inconclusive, RXFP1 antag -68
COCCNC(=O)c1cn(C)c2ccc(S(=O)(=O)N3CCCC3)cc2c1=O	gsp antagonist 50.1µM
COc1ccc(-c2cn3c(n2)sc2cc(C(=O)Nc4ccc(F)cc4Cl)ccc23)cc1	none (no result: gsp agonist, gsp antagonist)
CCSc1nc(-c2ccc(OC)cc2)nc2c1Cc1c(CO)cnc(C)c1O2	none (no result: gsp agonist, gsp antagonist)
CCN(c1ccc(OC)cc1)S(=O)(=O)c1nnc(NC(=O)c2ccccc2Cl)s1	RXFP1 antag -60!, gsp antagonist inconclusive
CCOc1cc(/C=C2\CCC/C(=C\c3cc(Cl)c(O)c(OCC)c3)C2=O)cc(Cl)c1O	RXFP1 antag -69
Nc1c(O)ccc2c1C(=O)c1ccccc1C2=O	RXFP1 antag -80, gsp antagonist 25µM
CCN[C@@H]1C[C@H](N)[C@@H](OC2OC(CN)=CCC2N)[C@H](O)[C@H]1O[C@H]1OC[C@](C)(O)[C@H](NC)[C@H]1O (stereo partly specified)	none (no result: gsp agonist, gsp antagonist, RXFP1 ag)
Cc1cccc(CS(=O)(=O)c2ncc(Cl)c(C(=O)Nc3nnc(C(C)C)s3)n2)c1	RXFP1 antag inconclusive, gsp antagonist 20µM
COc1cc(/C=N/N2CCN(c3ccccc3)CC2)cc(OC)c1OC(C)=O	gsp antagonist 31.6µM
CC(C)c1nnc(NC(=O)c2nc(S(=O)(=O)Cc3ccccc3F)ncc2Cl)s1	gsp antagonist inconclusive
COC(=O)c1ccc(Oc2nc3c(c(=O)n(C)c(=O)n3C)n2Cc2ccc(Cl)c(Cl)c2)cc1	none (no result: gsp agonist, RXFP1 antag, gsp antagonist)
CCc1nn(CC(=O)Nc2ccc(C)cc2C)c(=O)c2cc3sccc3n12	none (no result: gsp agonist, gsp antagonist)
Cc1ccc(NC(=O)c2cc(N3C(=O)C=CC3=O)ccc2N2CCOCC2)cc1Cl	RXFP1 antag -71
COc1ccccc1CNC(=O)c1ccc2c(=O)n(CCCN3CCCC3=O)c(=S)[nH]c2c1	RXFP1 antag -65
Cc1ccc(C(=O)Nc2nnc(COc3ccccc3)s2)cc1	gsp agonist inconclusive, RXFP1 ag inconclusive
CCC1CCCCN1S(=O)(=O)c1ccc(NC(=O)c2nc(S(C)(=O)=O)ncc2Cl)cc1 (stereo unspecified)	RXFP1 antag inconclusive, gsp antagonist inconclusive
O=C(COc1ccccc1[N+](=O)[O-])OCC(=O)c1ccc(Br)s1	gsp agonist 10µM (no result: RXFP1 ag)
Cc1c(NC(=O)c2cc(=O)c3cc(Cl)ccc3o2)c(=O)n(-c2ccccc2)n1C	none (no result: gsp agonist, gsp antagonist)
COc1ccc(NC(=O)Nc2nnc(-c3ccncc3)s2)cc1	gsp antagonist 35µM
CCN1CCN(c2ccc(S(=O)(=O)N3CCOCC3)cc2NC(=O)c2cccc([N+](=O)[O-])c2)CC1	gsp agonist 25µM (no result: RXFP1 ag)
COc1ccc(CCN2C(=O)C(O)=C(C(=O)c3ccco3)C2c2cccs2)cc1OC (stereo unspecified)	gsp agonist 18µM, RXFP1 ag inconclusive
Cc1ccc(-c2c(C(=O)N3CCN(c4ccc(F)cc4)CC3)oc(=O)c3ccccc23)cc1	none (no result: gsp agonist, RXFP1 antag, gsp antagonist)
